# Source: ChEMBL document CHEMBL3988442, “University of Dundee, Small-Polar-MMV Screening Library” (2021)
# In all, about 48,000 compounds went through this assay and about 13,000 (27%) showed an effect of 50% or more. The list shows a part of the results.
# Test system: Wolbachia pipientis
# Experiment: Anti-Wolbachia Cell-Based Screen
# Format: functional
# Design: scale not given: in the data most compounds retested in dose-response had high values
# Details: 5 µM
row,SMILES,Percent Effect
1,COCCOc1ncccc1CNC(=O)N1CCOCC1,-0.8625%
2,CN(C)CC(=O)N1CCOCC(Cc2ccccn2)C1 (stereo not given),100.7%
3,Cc1noc([C@@]23CCO[C@@H]2CCN(C(=O)CN(C)C)C3)n1,5.284%
4,COc1cc(NC(=O)NCc2ccccn2)cc(OC)c1,6.3%
5,CCS(=O)(=O)CC(=O)N1CCCC(c2noc(C(C)C)n2)C1 (stereo not given),-6.108%
6,CC(=O)N1CCc2cc(C(=O)O)c(-c3ccsc3)nc2CC1.O=C(O)C(F)(F)F,-2.009%
7,CN(C)CCNc1c(-c2ccccc2)c(=O)c1=O,102.6%
8,CO[C@@H]1CCC[C@@H](N(C)C(=O)c2cc(F)ccc2F)[C@H]1O,130.1%
9,Cn1cc(-c2nc(CN3CCN(CCO)CC3)cs2)cn1,-9.549%
10,COC1COC2(CCN(C(=O)c3cocn3)CC2)C1 (stereo not given),-7.314%
11,CC(C(=O)NCc1ccc(-n2cncn2)nc1)S(C)(=O)=O (stereo not given),-11.84%
12,COc1cccc(C(O)CN2CCN(c3cccc(C)c3)CC2)c1 (stereo not given),140.6%
13,Cc1cc(C)c(CCNC(=O)CN2CCCN(C(N)=O)CC2)c(C)c1,7.662%
14,CCN(C(=O)C1=NN(c2ccccc2)C(=O)CN1)c1ccccc1,14.38%
15,CN(C)CC1(O)CCCN(C(=O)Cn2ccc3ccccc32)CC1 (stereo not given),-35.57%
16,CC(C)OCCN(C)CC(c1cccs1)N1CCOCC1 (stereo not given),-0.1545%
17,Cc1cc(=O)n(C)cc1NC(=O)Cc1cc(F)ccc1F,0.6087%
18,Cc1nc2cc(O)nn2c(C)c1CCC(=O)N(C)CCC(C)C,96.83%
19,CN(C)CCOCC1CN(Cc2cccc(F)c2)Cc2nccn2C1.O=C(O)C(F)(F)F.O=C(O)C(F)(F)F (stereo not given),63.4%
20,CN(CCC#N)C(=O)CN1CCCC1c1cccs1 (stereo not given),-24.43%
21,O=C(NCCc1ccccc1)N1C[C@H]2C[C@H](C(=O)N3CCCC3)[C@@H](C1)O2,-4.163%
22,CCOC(=O)[C@H]1[C@@H](O)C(=O)N(C)C12CCN(C(=O)OC)CC2,97.39%
23,Clc1ccc(-n2cc(CNC3CCc4ncnn4C3)cn2)cc1 (stereo not given),-12.36%
24,COCCCNC(=O)Nc1cccc2ncccc12,3.143%

row,SMILES,Percent Effect
1,O=C(NC[C@H]1OC[C@@H](NC2CCC(F)(F)CC2)[C@@H]1O)C1CC1,-11.71%
2,Cc1ccc(CN2CCc3ncnc(-c4ccc(F)cc4)c3CC2)o1.O=C(O)C(F)(F)F,-0.3748%
3,O=C(c1ccco1)N1CCCC(c2cc(C(F)F)n3ncnc3n2)C1 (stereo not given),-11.1%
4,COc1ccc(CNCC2CCN(CCO)CC2)cc1F,-13.55%
5,CO[C@@H]1CO[C@@]2(CCCN(C(=O)N3CCCC3)C2)C1,89.36%
6,CC(C)(CNc1cc(F)ccc1F)S(C)(=O)=O,-17.31%
7,CC(C)C(=O)N1CCC2(CC1)NC(=O)[C@H]1CN(Cc3cccnc3)C[C@H]12,-21.16%
8,COc1ccccc1N1CCC(CNC(=O)N(C)Cc2ccco2)C1 (stereo not given),0.07203%
9,CCCc1cc(C(=O)NCCN2C(=O)c3ccccc3C2=O)[nH]n1,-4.22%
10,O=C(NC1CC1)N1CCc2ncnc(-c3ccncc3)c2CC1.O=C(O)C(F)(F)F,-17.44%
11,O=C(CNC(=O)C1CC1)NCC(F)(F)F,-16.51%
12,N#Cc1cccc(CN2CCCC2Cn2cncn2)c1 (stereo not given),-16.52%
13,CS(=O)(=O)NC1CCN(C(=O)CCn2cccn2)CC1,-7.028%
14,CCn1nc(C)c2c1cnn2CC(=O)Nc1ccc(OC)cc1C,97.13%
15,Cc1ccc(CN2CCC3(CCCN(Cc4ccc(F)c(F)c4)C3)C2)o1 (stereo not given),-5.305%
16,CC(C)CCN1CCN(Cc2nc(C(C)C)no2)CC1,-7.959%
17,Cn1cnc2c1CCN(Cc1nc(-c3ccco3)no1)C2,-0.7314%
18,COCCn1cnc2ccc(NC(=O)C(C)C)cc2c1=O,110.7%
19,Cc1nc(C2CCCN2C(=O)c2ccc(=O)n(C)n2)no1 (stereo not given),4.232%
20,COCCNC(=O)Nc1ccc(CN2CCOC2=O)cc1,-11.28%
21,NC(=O)C1CN(C(=O)Nc2ccccc2N2CCCCCC2)CCO1 (stereo not given),3.966%
22,Cc1nn(C)c(C)c1C1COCCN1C(=O)CSC(C)(C)C (stereo not given),-11.83%
23,O=C(O)C(F)(F)F.O=C([C@H]1COC[C@H]2CN(CC3CCCC3)C[C@H]21)N1CCOCC1,-19.66%
24,CN1CCC2(C=C(C(=O)N(C)C)c3ccccc32)CC1,111.1%

row,SMILES,Percent Effect
1,c1ccc(Cn2cc(CNCC3CCCN3c3cccnn3)cn2)cc1 (stereo not given),20.91%
2,Cn1cc(-c2ncc3c(c2C(=O)O)CCN(CC2CCOC2)C3)cn1 (stereo not given),111.7%
3,COc1cc2cc(C(=O)O)n(C)c2c(OC)c1OC,-1.189%
4,O=C(O)C(F)(F)F.O=C(c1cnccn1)N1C[C@@H]2C[C@@H](c3nc(C4CC4)cs3)O[C@@H]2C1,97.61%
5,COCCn1c(=O)n(Cc2cccc(F)c2F)c2cc(C(=O)O)ccc21,-6.581%
6,CC(=O)N[C@@H]1CN(c2nc(CO)cs2)C[C@H]1c1ccc(C)o1,5.445%
7,COc1ccc(S(=O)(=O)NC(=O)c2c(C)noc2C(C)C)cc1OC,2.156%
8,COc1ncccc1C(=O)N1CC[C@H]2C[C@@H](C)O[C@@H]2C1,13.58%
9,CC(C)N1CCC(c2ccnc3c(C(=O)N4CCOCC4)ncn23)CC1,-16.45%
10,c1ccc(-c2nc3c(c(NCCCn4cncn4)n2)CCNCC3)nc1,-4.021%
11,COc1ccc(CN2CCC3(CC2)C(C(=O)O)CC(=O)N3C)cc1Cl (stereo not given),2.306%
12,CNC(=O)c1ccc(NC(=O)NC(C)c2cc(C)oc2C)c(C)c1 (stereo not given),-1.593%
13,CN(c1ncccc1CNC(=O)c1cscn1)C1CCCCC1,-0.9499%
14,COCc1nc(CNC2CCC3(CCNCC3)CC2)no1,-7.512%
15,COc1ccc(-c2nc(CNC3CCc4nc(C)nn4C3)no2)cc1 (stereo not given),131.6%
16,CNS(=O)(=O)c1ccc(CNC(=O)NCc2cc[nH]n2)cc1,-14.1%
17,COCCNC(=O)c1cc(S(=O)(=O)N2CCCCC2)cs1,0.5112%
18,Cc1nc(C2CCCN2C(=O)CCOCc2ccccc2)no1 (stereo not given),99.19%
19,Cc1cc(CCC(=O)Nc2nncs2)nc(C2CCCN2)n1.Cl (stereo not given),92.36%
20,Cc1cccc(-n2nc(CC(C)C)nc2CCn2ccc(=O)[nH]c2=O)c1,22.44%
21,N#Cc1c[nH]c(C(=O)N(Cc2ccc(O)cc2)CC2CC2)c1,-16.08%
22,Cc1cccc(C(=O)N2C[C@@H]3COC[C@@H](CC(=O)N4CCCC4)[C@@H]3C2)n1.O=C(O)C(F)(F)F,117.6%
23,Cc1nc(N2CCN(C)CC2)ncc1C(=O)N1CCCCC1,123.3%
24,CC(C)(C)CC(=O)NC[C@H]1OC[C@@H](NCc2ccccn2)[C@@H]1O,-12.57%

row,SMILES,Percent Effect
1,COc1cccc(-c2ncc(CN3C[C@@H]4CC[C@H](C3)N(C)C4=O)s2)c1,4.635%
2,O=C1NCCN(C(=O)CCN2CCCO2)C1c1cccc(F)c1 (stereo not given),-39.77%
3,Cc1cc(NC(=O)Cn2ccccc2=O)n(C)n1,-5.406%
4,CCOC(=O)c1coc(N2CCC(C(O)CC(C)C)CC2)n1 (stereo not given),-3.785%
5,CCN1CC(C(=O)N2CCN(c3cnn(C)c(=O)c3)CC2)CCC1=O (stereo not given),2.003%
6,c1ccc(CN2CCCC(CNc3ncnc4c3CCNCC4)C2)cc1 (stereo not given),100.7%
7,CC(NCc1cccc(NC(=O)C2CCCCC2)c1)c1cnn(C)c1 (stereo not given),104.4%
8,COc1ncc(Cl)c(NCc2ccc(C(=O)N(C)C)cc2)n1,-9.459%
9,CCN(C(=O)CN(Cc1cccc(O)c1)C1CCC(O)CC1)C1CC1 (stereo not given),5.971%
10,CN1CCCC1c1cccc(Cc2ccc(F)cc2)n1 (stereo not given),109.9%
11,CCC(CO)N(Cc1cccc(-n2cccn2)c1)Cc1cccs1 (stereo not given),3.193%
12,Cc1ncsc1COC(=O)c1cccc2c1OCCO2,128%
13,COCCn1ccnc1C1CCCN(C(=O)c2cccnc2SC)C1 (stereo not given),-0.1241%
14,CC(C)C(NC(=O)NCC1(CO)CC1)c1nnc2n1CCC2 (stereo not given),14.94%
15,CC(C(=O)N1CCN(C(=O)c2ccc(F)cc2)CC1)n1ccnc1 (stereo not given),-9.233%
16,O=C(O)C(F)(F)F.O=S(=O)(c1cccs1)N1CCCn2cnc(CO)c2C1,-6.746%
17,CNc1nc(CNC(=O)Nc2cccc(F)c2)cs1,-0.1987%
18,CC(=O)N1CCO[C@@H]2CN(C(=O)NCc3cccnc3)CC[C@@H]2C1.O=C(O)C(F)(F)F,-5.554%
19,NC(=O)c1cn[nH]c1C1CCCN1C(=O)c1ccccc1 (stereo not given),135.8%
20,Cc1csc2ncc(-c3ccnc(NC4CCOCC4)n3)c(=O)n12,88.01%
21,CCc1nc2c(N3CCCC(c4nccn4CCOC)C3)ncnc2o1 (stereo not given),-3.273%
22,O=C(O)CC1CN(S(=O)(=O)c2cccc(F)c2)c2ccccc21 (stereo not given),-14.9%
23,O=C(c1cc[nH]n1)N1CCc2ccc(S(=O)(=O)N3CCOCC3)cc2C1,111.1%
